Results filed as inconclusive are left out. Calls of active or inactive are those of the source. The calls were made as follows: active = hit-call score of the fitted dose curve at least 0.9, where 1 is the maximum; inconclusive = response in the unintended direction; inactive = score below 0.9.
assay: IUF_NPC2-5_cytotoxicity_72hr: Cytotoxicity Assessment at 72 hours in the Leibniz Research Institute for Environmental Medicine (IUF) Neural Progenitor Cell Migration and Differentiation Assay for Cytotoxicity (NPC2-5) (AID 2284306);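 also: LDH release into supernatant measured by resorufin fluorescence marking membrane damage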
Procedure: IUF_NPC2-5 is a cell-based, multiplexed assay that uses hNPC, a human primary neural progenitor cells, with measurements taken at 72 or 120 hours after chemical dosing in a 96-well plate. Human neural progenitor cells (hNPC) are generated from human fetal brain cortex at gestational week (GW) 16-19. In the neural progenitor cell migration and differentiation assay (NPC2-5), hNPCs grown as spheres are plated on an extracellular matrix and migrate and differentiate out of the sphere core. The processes radial glia migration, neuronal and oligodendrocyte migration as well as neuronal differentiation, neuronal morphology and oligodendrocyte differentiation are studied using automated phase contrast imaging and automated fluorescence imaging in combination with high content image analysis. In parallel, the cell viability is assessed using an alamar blue viability assay and the cytotoxicity using a lactate dehydrogenase dependent membrane integrity assay.IUF_NPC2-5_cytotoxicity_72hr is one of 12 assay components measured from the IUF_NPC2-5 assay. It is designed to measure the cytotoxicity at 72 hr as assessed by membrane integrity related to the LDH dependent reduction of resazurin to resorufin in the supernatant of each well. The cytotoxicity is measured as fluorescence signal (relative fluorescence unit) in a multiplate reader. Data from the IUF_NPC2-5_cytotoxicity_72hr component was analyzed at the endpoint IUF_NPC2-5_cytotoxicity_72hr in the positive analysis fitting direction relative to the dynamic range and baseline of activity. Using a type of viability reporter, gain-of-signal activity can be used to understand cytotoxicity effects.
Culture protocol: After the cell expansion period the cells are cultured for up to four weeks in which they are passaged every week as described in 3.6. Between one to three days after passaging spheres at a size of 0.3 mm are picked for the test method. For the assessment of neural progenitor cell migration and differentiation, the spheres are plated on poly-D-lysine/laminin coated 96-well flat bottom plates in differentiation medium (N2) to initiate migration and differentiation. Thereby one 0.3 mm big sphere is plated in the middle of a well. The differentiation medium consists of DMEM and Ham's F12 at a ratio of 3 to 1 supplemented with 1% N2 and 1% penicillin and streptomycin. Within 5 days NPCs radially migrate out of the sphere core and differentiate into radial glia cells (nestin positive), neurons (TUBB3 positive), oligodendrocytes (O4 positive) and astrocytes (GFAP positive). Cultivation during the test method is performed at 37C and 5% CO2 at a ph of 7.2-7.6.Exposure: 0.3 mm big hNPC are plated in the already prepared test conditions. Exposure starts at day 0 of differentiation and is continued over five days of differentiation until the experiment is terminated. Cells are fed with fresh medium at day 3 of differentiation. Therefore, half of the test condition solution (e.g. solvent control or compound dilution) is replaced by freshly prepared test condition solution.Test Method: Migration distance and cytotoxicity is determined after 72 hours based on brightfield images of each well. The assay is terminated by the assessment of cell viability and cytotoxicity as well as cell fixation after 120 h. Immunocytochemistry is performed for Hoechst positive nuclei, TUBB3 positive neurons and O4 positive oligodendrocytes. On the ICC images, migration after 120 hours, neuronal and oligodendrocyte number, neuronal morphology and neuron/oligodendrocyte specific migration is assessed. immunocytochemical staining (ICC) generates an image for each sphere. The plates are scanned using an automated high content imaging device and all nuclei and their positions are determined automatically based on their intensity and size. Images are imported to the Omnisphero software to run the image analysis that measures the following endpoints. […]

Row | Compound | outcome | AC50
1 | Cc1ccc(-c2c(Cl)nc(C#N)n2S(=O)(=O)N(C)C)cc1 | inactive | 
2 | CCCCOC(=O)c1ccccc1C(=O)OCCCC | inactive | 
3 | CC(C)(C)c1ccc(CSc2cnn(C(C)(C)C)c(=O)c2Cl)cc1 | inactive | 
4 | N#Cc1nn(-c2c(Cl)cc(C(F)(F)F)cc2Cl)c(N)c1S(=O)C(F)(F)F (configuration not stated) | inactive | 
5 | COC(=O)N(OC)c1ccccc1COc1ccn(-c2ccc(Cl)cc2)n1 | inactive | 
6 | C=CC1(C)OC(=O)N(c2cc(Cl)cc(Cl)c2)C1=O (configuration not stated) | inactive | 
7 | CN(C)C(=S)SSC(=S)N(C)C |  | 26.4 µM (active)
8 | CCCCC(CC)COC(=O)c1ccccc1C(=O)OCC(CC)CCCC (configuration not stated) | inactive | 
9 | CO/C=C(/C(=O)OC)c1ccccc1Oc1cc(Oc2ccccc2C#N)ncn1 | inactive | 
10 | CCOc1cc(Oc2ccc(C(F)(F)F)cc2Cl)ccc1[N+](=O)[O-] | inactive | 
11 | COP(N)(=O)SC (configuration not stated) | inactive | 
12 | CNC(=O)ON=CC(C)(C)SC | inactive | 

From PubChem BioAssay (EPA / NIEHS)
